# Reference: PMC5892938, “SARNAclust: Semi-automatic detection of RNA protein binding motifs from immunoprecipitation data”
# Whole data set: some 11,000 sequences, median “log2 fold change” near 0.00022, cut for the highest 2% near 0.34. Some of the results follow.
# Target: GST-SBP-SLBP (stem-loop binding protein) (Homo sapiens, UniProt Q14493 1-270)
# Test: targeted RNA Bind-n-Seq; RBNS binding buffer: 25 mM Tris pH 7.5, 150 mM KCl, 3 mM MgCl2, 0.1% Tween, 0.5 mg/mL BSA, 1 mM DTT; 27 nM protein, 750 pM RNA pool; temperature not stated; high values mean tight binding
# Details: protein: recombinant; tags: N-terminal GST and SBP (pGEX6P1-SBP); structured_RNA
# Summary of the method: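 Read counts per sequence supply the binding signal, defined as the DEseq fold change on a binary-logarithm scale. These counts came from RNA of a designed, T7-transcribed oligo pool at 750 pM that bound 27 nM of GST-SBP-tagged protein, made in Rosetta(DE3) pLysS E. coli and glutathione-purified, in RBNS binding buffer. The bound RNA was reverse transcribed with a 10-nucleotide barcoded primer, PCR-amplified and sequenced on a MiSeq with 200-cycle paired-end reads, then processed with FLASH and HISAT2 and collapsed by barcode.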
row,Sequence,binding signal [log2 fold change]
1,GGUCACGUCUCAAUCAACUCAGUCCCCAGGGAAACCCCUGGUAUUUUCAACAGCUCGCAGUCAAG,0.335 ± 0.368
2,GGUCACGUCUCAAUCAACUCAGUCUCCAGGGAAACCCCUGGUUUAUUCAACAGCUCGCAGUCAAG,0.458 ± 0.335
3,GGUCACGUCUCAAUCAACUCUUCUUCCAGGGAAAACCCUGGCAAACUCAACAGCUCGCAGUCAAG,0.378 ± 0.272
4,GGUCACGUCUCAAUCAACUCUACUUCCAGGGAAAACCCUGGCAAACUCAACAGCUCGCAGUCAAG,0.31 ± 0.258
5,GGUCACGUCUCAAUCAACUCAGUUUCCAGGGAAAUCCCUGGUUUAUUCAACAGCUCGCAGUCAAG,0.33 ± 0.289
6,GGUCACGUCUCAAUCAACUCUUCUUCCAGGGAAACCCCUGGUAAUCUCAACAGCUCGCAGUCAAG,0.352 ± 0.266
7,GGUCACGUCUCAAUCAACUCAGUCCCCAGGGAAAACCCUGGUUUUUUCAACAGCUCGCAGUCAAG,0.518 ± 0.357
8,GGUCACGUCUCAAUCAACUCUCAGGAGGGGGGGAAAACCCCUUUACCCUCAUCGUCAACAGCUCGCAGUCAAG,0.309 ± 0.421
9,GGUCACGUCUCAAUCAACUCUAAGGAGGGGGGGAAAACCCCUUUACCCUCACACUCAACAGCUCGCAGUCAAG,0.396 ± 0.454
10,GGUCACGUCUCAAUCAACUCUAAGGAGGGGGGGAAAACCCCUUUACCCUCAUCAUCAACAGCUCGCAGUCAAG,0.486 ± 0.425
11,GGUCACGUCUCAAUCAACUCUCCAGAGGGGGGGAAAACCCCUUUACCCUCAACAUCAACAGCUCGCAGUCAAG,0.304 ± 0.431
12,GGUCACGUCUCAAUCAACUCAACUGAGGGGGGGAAAACCCCUUUACCCUCCAAAUCAACAGCUCGCAGUCAAG,0.448 ± 0.446
13,GGUCACGUCUCAAUCAACUCAACUGAGGGGGGGAAAACCCCUUUACCCUCCACAUCAACAGCUCGCAGUCAAG,0.388 ± 0.423
14,GGUCACGUCUCAAUCAACUCCCAAGAGGGGGGGAAAACCCCUUUACCCUCGUAAUCAACAGCUCGCAGUCAAG,0.444 ± 0.442
15,GGUCACGUCUCAAUCAACUCAAUAGAGGGGGGGAAAACCCCUUUACCCUCCCAAUCAACAGCUCGCAGUCAAG,0.325 ± 0.459
16,GGUCACGUCUCAAUCAACUCCCAAGAGGGGGGGAAAACCCCUUUACCCUCACUCUCAACAGCUCGCAGUCAAG,0.558 ± 0.444
17,GGUCACGUCUCAAUCAACUCUCACGAGGGGGGGAAAACCCCUUUACCCUCAAAUUCAACAGCUCGCAGUCAAG,0.315 ± 0.408
18,GGUCACGUCUCAAUCAACUCUUACGAGGGGGGGAAAACCCCUUUACCCUCAAAUUCAACAGCUCGCAGUCAAG,0.37 ± 0.399
19,GGUCACGUCUCAAUCAACUCUUACGAGGGGGGGAAAACCCCUUUGCCCUCAACAUCAACAGCUCGCAGUCAAG,0.326 ± 0.377
20,GGUCACGUCUCAAUCAACUCUUACGAGGGGGGGAAAACCCCUUUGCCCUCAAAUUCAACAGCUCGCAGUCAAG,0.347 ± 0.395
21,GGUCACGUCUCAAUCAACUCUUCAGAGGGGGGGAAAACCCCUUUACCCUCCUAAUCAACAGCUCGCAGUCAAG,0.368 ± 0.433
22,GGUCACGUCUCAAUCAACUCUUCAGAGGGGGGGAAAACCCCUUUACCCUCCGUUUCAACAGCUCGCAGUCAAG,0.44 ± 0.434
23,GGUCACGUCUCAAUCAACUCGUUUUCAGGAGUUUACUCCUGCUUAUUCAACAGCUCGCAGUCAAG,0.329 ± 0.222
24,GGUCACGUCUCAAUCAACUCAAAAGAGGGGGGGAAAACCCCUUUGCCCUCGAUAUCAACAGCUCGCAGUCAAG,0.336 ± 0.363

row,Sequence,binding signal [log2 fold change]
1,GGUCACGUCUCAAUCAACUCACAAGAGGGGGGGAAAACCCCUUUGCCCUCCGUAUCAACAGCUCGCAGUCAAG,0.416 ± 0.404
2,GGUCACGUCUCAAUCAACUCACAAGAGGGGGGGAAAACCCCUUUGCCCUCGAUAUCAACAGCUCGCAGUCAAG,0.468 ± 0.396
3,GGUCACGUCUCAAUCAACUCCCACGAGGGGGGGAAAACCCCUUUACCCUCAACCUCAACAGCUCGCAGUCAAG,0.335 ± 0.423
4,GGUCACGUCUCAAUCAACUCCCACGAGGGGGGGAAAACCCCUUUACCCUCACACUCAACAGCUCGCAGUCAAG,0.366 ± 0.434
5,GGUCACGUCUCAAUCAACUCCCACGAGGGGGGGAAAACCCCUUUACCCUCUCAAUCAACAGCUCGCAGUCAAG,0.362 ± 0.418
6,GGUCACGUCUCAAUCAACUCAAUCGAGGGGGGGAAAACCCCUUUGCCCUCAUCUUCAACAGCUCGCAGUCAAG,0.419 ± 0.432
7,GGUCACGUCUCAAUCAACUCAAACGAGGGGGGGAAAACCCCUUUGCCCUCAUCUUCAACAGCUCGCAGUCAAG,0.58 ± 0.399
8,GGUCACGUCUCAAUCAACUCCUCAGAGGGGGGGAAAACCCCUUUACCCUCGUCCUCAACAGCUCGCAGUCAAG,0.382 ± 0.44
9,GGUCACGUCUCAAUCAACUCAACAGAGGGGGGGAAAACCCCUUUACCCUCAAUAUCAACAGCUCGCAGUCAAG,0.362 ± 0.427
10,GGUCACGUCUCAAUCAACUCCUCAGAGGGGGGGAAAACCCCUUUACCCUCAAUAUCAACAGCUCGCAGUCAAG,0.394 ± 0.424
11,GGUCACGUCUCAAUCAACUCAAUAGAGGGGGGGAAAACCCCUUUACCCUCAAACUCAACAGCUCGCAGUCAAG,0.319 ± 0.424
12,GGUCACGUCUCAAUCAACUCCCUCGAGGGGGGGAAAACCCCUUUACCCUCAUCGUCAACAGCUCGCAGUCAAG,0.532 ± 0.391
13,GGUCACGUCUCAAUCAACUCCCUCGAGGGGGGGAAAACCCCUUUACCCUCAUUAUCAACAGCUCGCAGUCAAG,0.395 ± 0.38
14,GGUCACGUCUCAAUCAACUCUAUUCCCAGGGAAAGCCCUGGUAUUCUCAACAGCUCGCAGUCAAG,0.307 ± 0.273
15,GGUCACGUCUCAAUCAACUCAAUCCCCAGGGAAAGCCCUGGUAUUCUCAACAGCUCGCAGUCAAG,0.378 ± 0.274
16,GGUCACGUCUCAAUCAACUCUAUCCCCAGGGAAAUCCCUGGUAUAUUCAACAGCUCGCAGUCAAG,0.333 ± 0.304
17,GGUCACGUCUCAAUCAACUCUAUUCCCAGGGAAAGCCCUGGCUAUCUCAACAGCUCGCAGUCAAG,0.342 ± 0.296
18,GGUCACGUCUCAAUCAACUCUAUUCCCAGGGAAAGCCCUGGUAUUUUCAACAGCUCGCAGUCAAG,0.387 ± 0.281
19,GGUCACGUCUCAAUCAACUCUAUCCCCAGGGAAAGCCCUGGUAUAUUCAACAGCUCGCAGUCAAG,0.366 ± 0.305
20,GGUCACGUCUCAAUCAACUCUUUUCCCAGGGAAAUCCCUGGCAUACUCAACAGCUCGCAGUCAAG,0.334 ± 0.22
21,GGUCACGUCUCAAUCAACUCAUCUCCCAGGGAAAACCCUGGUAUAUUCAACAGCUCGCAGUCAAG,0.374 ± 0.346
22,GGUCACGUCUCAAUCAACUCAAGUCCCAGGGAAAACCCUGGCAAUUUCAACAGCUCGCAGUCAAG,0.381 ± 0.341
23,GGUCACGUCUCAAUCAACUCUUCUUCCAGGGAAAUCCCUGGCAUACUCAACAGCUCGCAGUCAAG,0.399 ± 0.235
24,GGUCACGUCUCAAUCAACUCUUUUUCCAGGGAAACCCCUGGCAUACUCAACAGCUCGCAGUCAAG,0.44 ± 0.276

row,Sequence,binding signal [log2 fold change]
1,GGUCACGUCUCAAUCAACUCAAUCCCCAGGGAAAACCCUGGCUAUUUCAACAGCUCGCAGUCAAG,0.338 ± 0.272
2,GGUCACGUCUCAAUCAACUCAACUUCCAGGGAAAACCCUGGCAUUUUCAACAGCUCGCAGUCAAG,0.305 ± 0.262
3,GGUCACGUCUCAAUCAACUCUUUUUCCAGGGAAACCCCUGGUAUACUCAACAGCUCGCAGUCAAG,0.445 ± 0.233
4,GGUCACGUCUCAAUCAACUCUACUCCCAGGGAAAACCCUGGUAAUUUCAACAGCUCGCAGUCAAG,0.454 ± 0.318
5,GGUCACGUCUCAAUCAACUCUAUUCCCAGGGAAAACCCUGGCAUUUUCAACAGCUCGCAGUCAAG,0.49 ± 0.262
6,GGUCACGUCUCAAUCAACUCUAUUCCCAGGGAAACCCCUGGCAUACUCAACAGCUCGCAGUCAAG,0.311 ± 0.273
7,GGUCACGUCUCAAUCAACUCAAUCCCCAGGGAAAACCCUGGCAUACUCAACAGCUCGCAGUCAAG,0.351 ± 0.232
8,GGUCACGUCUCAAUCAACUCAGUUUCCAGGGAAAACCCUGGCUUUCUCAACAGCUCGCAGUCAAG,0.31 ± 0.297
9,GGUCACGUCUCAAUCAACUCUUUUUCCAGGGAAAACCCUGGCAUGUUCAACAGCUCGCAGUCAAG,0.34 ± 0.244
10,GGUCACGUCUCAAUCAACUCAUCUCCCAGGGAAAACCCUGGCAUUCUCAACAGCUCGCAGUCAAG,0.367 ± 0.304
11,GGUCACGUCUCAAUCAACUCUUUUUCCAGGGAAAACCCUGGCGUAUUCAACAGCUCGCAGUCAAG,0.352 ± 0.225
12,GGUCACGUCUCAAUCAACUCUUCUCCCAGGGAAACCCCUGGCAUUCUCAACAGCUCGCAGUCAAG,0.304 ± 0.257
13,GGUCACGUCUCAAUCAACUCCUUAGAGGGGGGGAAAACCCCUUUACCCUCGUUAUCAACAGCUCGCAGUCAAG,0.302 ± 0.406
14,GGUCACGUCUCAAUCAACUCAAUGGAGGGGGGGAAAACCCCUUUACCCUCAAAAUCAACAGCUCGCAGUCAAG,0.547 ± 0.434
15,GGUCACGUCUCAAUCAACUCCUUAGAGGGGGGGAAAACCCCUUUACCCUCAACCUCAACAGCUCGCAGUCAAG,0.395 ± 0.407
16,GGUCACGUCUCAAUCAACUCCUUAGAGGGGGGGAAAACCCCUUUACCCUCAAAAUCAACAGCUCGCAGUCAAG,0.546 ± 0.43
17,GGUCACGUCUCAAUCAACUCCUUAGAGGGGGGGAAAACCCCUUUACCCUCAACUUCAACAGCUCGCAGUCAAG,0.489 ± 0.43
18,GGUCACGUCUCAAUCAACUCUUCAGAGGGGGGGAAAACCCCUUUACCCUCACAAUCAACAGCUCGCAGUCAAG,0.311 ± 0.418
19,GGUCACGUCUCAAUCAACUCAUAGGAGGGGGGGAAAACCCCUUUACCCUCAACUUCAACAGCUCGCAGUCAAG,0.451 ± 0.453
20,GGUCACGUCUCAAUCAACUCAUCAGAGGGGGGGAAAACCCCUUUACCCUCAUCCUCAACAGCUCGCAGUCAAG,0.388 ± 0.447
21,GGUCACGUCUCAAUCAACUCAUAGGAGGGGGGGAAAACCCCUUUACCCUCAUCAUCAACAGCUCGCAGUCAAG,0.315 ± 0.446
22,GGUCACGUCUCAAUCAACUCCCCAGAGGGGGGGAAAACCCCUUUACCCUCAUCCUCAACAGCUCGCAGUCAAG,0.566 ± 0.415
23,GGUCACGUCUCAAUCAACUCAUCAGAGGGGGGGAAAACCCCUUUACCCUCAACUUCAACAGCUCGCAGUCAAG,0.39 ± 0.431
